This is a sample that favours compounds with a hit; in the whole collection about 2% have one here.
DAGLB inh = diacylglycerol lipase beta (human) inhibition; Q8NCG7; AID 504411; HEK293T DAGLB membrane lysate, EnzChek fluorogenic substrate; inhibition, % at 5.17 µM; 0.059% of 340,000 active; in the data active = inhibition above about 34%;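 note: 0% = enzyme with vehicle and 100% = wells lacking enzyme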
Target sequence (Q8NCG7 whole entry, looked up): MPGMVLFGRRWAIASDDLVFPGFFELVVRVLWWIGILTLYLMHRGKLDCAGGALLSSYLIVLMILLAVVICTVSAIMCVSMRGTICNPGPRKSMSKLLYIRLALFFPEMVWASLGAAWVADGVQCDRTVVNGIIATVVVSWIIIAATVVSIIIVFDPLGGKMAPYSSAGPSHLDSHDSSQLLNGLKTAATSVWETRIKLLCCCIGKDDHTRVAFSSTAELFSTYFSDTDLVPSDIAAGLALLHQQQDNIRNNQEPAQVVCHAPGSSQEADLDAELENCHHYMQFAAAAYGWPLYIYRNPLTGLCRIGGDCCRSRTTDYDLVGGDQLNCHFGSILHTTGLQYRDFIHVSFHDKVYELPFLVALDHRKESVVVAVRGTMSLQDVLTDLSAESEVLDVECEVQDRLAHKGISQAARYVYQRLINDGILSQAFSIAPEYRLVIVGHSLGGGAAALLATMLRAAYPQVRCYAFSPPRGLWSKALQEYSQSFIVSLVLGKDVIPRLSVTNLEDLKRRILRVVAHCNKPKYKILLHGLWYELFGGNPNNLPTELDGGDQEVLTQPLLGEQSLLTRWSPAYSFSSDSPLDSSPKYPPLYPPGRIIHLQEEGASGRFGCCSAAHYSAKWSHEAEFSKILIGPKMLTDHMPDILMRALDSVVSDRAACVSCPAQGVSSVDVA
Neddyl block = cullin neddylation inhibition. P61081+Q13564. TR-FRET cullin neddylation, biochemical. inhibition, % at 25 µM. 0.58% of 360,000 active; in the data active = inhibition above about 36%
sPLA2-III inh = Blocks human group III sPLA2 activity. Q9NZ20. AID 743126. inhibition, % at 12.2 µM. QFRET BODIPY PC-A2 liposome hydrolysis, fluorescence. 0.56% of 370,000 active;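 active = inhibition above mean plus 3 SD of compounds lying within the high and low control bounds, cut at about 19% in these data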;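 note: 0% = median of test compound wells and 100% = no enzyme DMSO wells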
ARNT TACC3 PPI = ARNT/TACC3 interaction disruption; AlphaScreen His-ARNT PAS-B/GST-TACC3 binding, luminescence; TACC3 fragment carries E629A point mutation; inhibition, % at 9.99 µM; 0.66% of 390,000 active; AID 623870;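 active = mean inhibition of replicates at least 50% and at least half of replicates each reaching 50%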;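 note: 0% = complete ARNT plus TACC3 wells and 100% = ARNT alone without TACC3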
NadD block = NadD (S. aureus) enzyme inhibition | AID 602399 | 0.78% of 360,000 active | inhibition, % at 20 µM | purified NadD enzyme, colorimetric absorbance read-out; in the data active = inhibition above about 26%
hGIII sPLA2 conf = human GIII-sPLA2 inhibition, confirmation. shares compounds with sPLA2-III inh. recombinant hGIII-sPLA2, BODIPY PC-A2 QFRET fluorescence. inhibition, % at 12.2 µM. 34% of 2,000 active. AID 743280;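 active = mean inhibition across triplicates above the hit cutoff set in the earlier primary screen, cut at about 19% in these data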;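 note: 0% = enzyme with DMSO and 100% = DMSO wells lacking enzyme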
535nm interf = 535nm fluorescence interference, HGIII-sPLA2 counter-screen; shares compounds with sPLA2-III inh; BODIPY FL product fluorescence interference, QFRET; inhibition, % at 12.2 µM; 8.5% of 2,000 active; AID 743282;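 active = average inhibition above the solvent-only control mean plus 3 SD, cut at about 6% in these data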;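 note: 0% = DMSO with substrate plus product and 100% = DMSO with substrate alone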
535nm interf DR = counter-screen for HGIII-sPLA2 inhibitors: 535nm fluorescence interference, dose response; IC50, µM; AID 743455; shares compounds with sPLA2-III inh; 240 tested, under 10 active; BODIPY FL product fluorescence interference, cell-free;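 active = IC50 at or below 10 µM; inactive = IC50 above 10 µM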
* marks the source's active call; other numbers are inactive results; · = no result given.

SMILES	DAGLB inh	Neddyl block	sPLA2-III inh	ARNT TACC3 PPI	NadD block	hGIII sPLA2 conf	535nm interf	others
C[C@@H]1CCCCO[C@@H](CN(C)S(C)(=O)=O)[C@H](C)CN([C@@H](C)CO)C(=O)c2cc(NS(=O)(=O)c3cn(C)cn3)ccc2O1	·	·	·	-2	·	·	·
Oc1ccc(/C=N/Nc2ccnc3cc(Cl)ccc23)cc1O	8	6	14	14	18	·	·
C[C@@H]1CN([C@H](C)CO)C(=O)c2cccc(NC(=O)c3nc4ccccc4s3)c2O[C@H]1CN(C)C(=O)Nc1ccccc1	·	·	·	7	·	·	·
O=C(CCl)NNC(=O)c1c(O)c2ccccc2[nH]c1=O	4	7	23*	-1	-1	4	-4
CCOc1ccccc1NC(=S)Nc1ncccc1C	-4	4	23*	18	-2	8	-3
Cc1ccc(NC(=O)CN(C)C(=O)COC(=O)/C=C/c2cccs2)cc1	-2	-1	-3	4	-6	·	·
CN(C)Cc1cn(CC[C@@H]2CC[C@H](N)[C@H](CO)O2)nn1	·	·	·	-8	·	·	·
CC(C)C(N)c1csc(Nc2ccc(C(F)(F)F)cn2)n1 (configuration not stated)	·	10	23*	·	-12	12	-10
Cc1ccc(NC(=S)NNC(=O)CSc2nnc(-c3ccc(Cl)cc3)n2C2CCCCC2)cc1	3	4	23*	-1	18	30*	-8	535nm interf DR=>122
Cc1ccc(S(=O)(=O)N(C)C[C@@H]2OCCCC[C@@H](C)Oc3ccc(NS(=O)(=O)c4cn(C)cn4)cc3C(=O)N([C@@H](C)CO)C[C@H]2C)cc1	·	·	·	-2	·	·	·
COC(=O)c1sc(NC(=O)c2ccco2)nc1C	-3	-17	-5	-4	-4	·	·
O=C(CSCc1ccccc1)NNC(=S)Nc1cccc(Cl)c1Cl	9	-1	38*	5	11	35*	3	535nm interf DR=>122
Cc1ccc(C)c(N2CCN(C(=O)CCCN3C(=S)NC(C)(C)CC3C)CC2)c1 (configuration not stated)	0	-2	22*	8	2	21*	-26
Cc1cccc(NNC(=S)Nc2c(C)cccc2C)c1	-1	7	19*	10	-3	29*	-4	535nm interf DR=>122
CCCNC(=O)c1cc2c(c(-c3cccc(-c4cccc(OC)c4)c3)n1)[C@H](CCO)N([S@@](=O)C(C)(C)C)C2	·	·	·	2	·	·	·
COc1ccccc1NC(=O)N(C)C[C@H]1Oc2ncc(Br)cc2C(=O)N([C@@H](C)CO)C[C@H]1C	·	·	·	-12	·	·	·
Cc1ccc(N2C(=O)[C@@H]3[C@H](C2=O)[C@H]2C=CC=NN2[C@@H]3C(=O)Nc2ccc(Cl)cc2)cc1	0	-5	-23	12	3	·	·
COc1ccccc1NC(=S)NC(C)C(c1cccs1)N1CCOCC1 (configuration not stated)	0	-33	25*	0	-8	8	-11
CC(C)NC(=O)N(C)C[C@@H]1Oc2c(NS(C)(=O)=O)cccc2C(=O)N([C@H](C)CO)C[C@@H]1C	·	·	·	4	·	·	·
Cc1cc(NC2CCCC2)n2nc(C)c(-c3ccccc3)c2n1	-10	·	12	-10	-4	·	·
C(=C\N1CCCCCC1)/c1nnnn1-c1ccc(-c2ccccc2)cc1	-2	22	20*	-4	6	5	-4
Cc1ccc([N+](=O)[O-])cc1NC(=O)CNC1CCCCC1	-1	-13	4	-2	-4	·	·
O=C(C[C@@H]1CC[C@@H]2[C@H](COC[C@H](O)CN2C(=O)c2cnccn2)O1)NCc1ccc(Oc2ccccc2)cc1	·	·	·	-5	·	·	·
Cc1nn(-c2ccccc2)c(N2CCCCC2)c1/C=N/NC(=O)c1ccncc1	-1	-4	-1	-1	1	·	·
CCCCOc1ccccc1C(=O)NNC(=S)NC(=O)c1ccccc1[N+](=O)[O-]	2	3	43*	13	15	48*	-7	535nm interf DR=>122
SMILES	DAGLB inh	Neddyl block	sPLA2-III inh	ARNT TACC3 PPI	NadD block	hGIII sPLA2 conf	535nm interf	others
CCCN1C(=O)c2ccccc2NC1c1ccc(Cl)c(Cl)c1 (configuration not stated)	2	·	6	-4	-9	·	·
CC(C)(C)c1cc(C(=O)N/N=C/c2ccccc2O)n(-c2ccccc2)n1	6	·	28*	28	4	-4	-19
CCn1c(SCC(=O)NNC(=S)Nc2ccc(C)cc2)nnc1-c1ccc(Cl)cc1	2	-1	16	-1	8	·	·
CCOc1nc(Nc2ccc([N+](=O)[O-])cc2)nc(NC(C)(C)C)n1	2	-1	21*	1	-2	1	1
CCOc1ccc2c(c1)-c1c(ssc1=S)C(C)(C)N2C(=O)c1ccco1	16	-14	21*	3	2	36*	1	535nm interf DR=>122
C/C=C/c1cnc2c(c1)C(=O)N([C@@H](C)CO)C[C@@H](C)[C@H](CN(C)C(=O)c1cccc(F)c1)O2	·	·	·	-3	·	·	·
CC(C)N=c1scc(-c2cccs2)n1/N=C/c1ccc(O)c(O)c1O	11	-9	38*	59*	31*	54*	2	535nm interf DR=>122
S=c1[nH]nc(CCc2ccccc2)n1-c1ccc(Cl)cc1	7	-4	24*	0	-6	32*	3	535nm interf DR=>122
CC(C)C[C@H]1CN([C@@H](Cc2ccc(O)cc2)CN2CCC[C@@H]2CN2C(=S)NC[C@@H]2Cc2ccccc2)C(=S)N1CC1CCCCC1	·	-2	-20	·	22	·	·
CC(C)NC(=O)Nc1ccc2c(c1)C(=O)N([C@@H](C)CO)C[C@H](C)[C@@H](CN(C)S(=O)(=O)c1cn(C)cn1)OCCCC[C@@H](C)O2	·	·	·	-12	·	·	·
OC1c2cc(Br)ccc2N=C2CCCCCN21 (configuration not stated)	·	15	20*	·	1	-3	-7
Cc1[nH]c2ccccc2c1N=Nc1ccc(F)cc1	1	-19	5	20	-2	·	·
O=C(NCCCn1ccnc1)/C(=C/c1ccco1)NC(=O)c1ccccc1	-1	-6	5	7	0	·	·
Cc1ccc(N2CCOCC2)c2c1C(=O)c1ccccc1C2=O	20	-23	25*	31	-2	29*	-1	535nm interf DR=>122
COC(=O)c1sccc1NC(=S)Nc1cccc(F)c1	0	0	19*	-6	-2	5	1
COc1ccc(C(=O)NNC(=O)COc2ccc(Cl)cc2)c(OC)c1	1	7	25*	5	-6	12	-7
O=C(C[C@H]1CC[C@@H]2[C@H](COC[C@H](O)CN2C(=O)c2ccc(F)cc2)O1)Nc1nccs1	·	·	·	-4	·	·	·
COCCNCCCOc1ccc(C(C)(C)c2ccccc2)cc1	-2	-5	22*	·	-2	-11	-27

Screens deposited in PubChem BioAssay by several laboratories.
